# PMC4336329 (PLoS ONE, 2015)
# In all, about 310,000 compounds went through this assay and about 14,000 (4.5%) showed an effect of 50% or more. The effect is printed as a negative number. Many of the other results were omitted from the sample, so strong results are more common in it than they were.
# Target: human ether-à-go-go-related gene (hERG) potassium channel (human, UniProt Q12809)
# Assay: primary screen, population patch clamp on CHO cells stably expressing hERG; higher = less effect of the substance
# 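Also: peak tail current of the secondary pulse compared with the same well before compound.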
# Sequence of human ether-à-go-go-related gene (hERG) potassium channel (Q12809 whole entry, looked up): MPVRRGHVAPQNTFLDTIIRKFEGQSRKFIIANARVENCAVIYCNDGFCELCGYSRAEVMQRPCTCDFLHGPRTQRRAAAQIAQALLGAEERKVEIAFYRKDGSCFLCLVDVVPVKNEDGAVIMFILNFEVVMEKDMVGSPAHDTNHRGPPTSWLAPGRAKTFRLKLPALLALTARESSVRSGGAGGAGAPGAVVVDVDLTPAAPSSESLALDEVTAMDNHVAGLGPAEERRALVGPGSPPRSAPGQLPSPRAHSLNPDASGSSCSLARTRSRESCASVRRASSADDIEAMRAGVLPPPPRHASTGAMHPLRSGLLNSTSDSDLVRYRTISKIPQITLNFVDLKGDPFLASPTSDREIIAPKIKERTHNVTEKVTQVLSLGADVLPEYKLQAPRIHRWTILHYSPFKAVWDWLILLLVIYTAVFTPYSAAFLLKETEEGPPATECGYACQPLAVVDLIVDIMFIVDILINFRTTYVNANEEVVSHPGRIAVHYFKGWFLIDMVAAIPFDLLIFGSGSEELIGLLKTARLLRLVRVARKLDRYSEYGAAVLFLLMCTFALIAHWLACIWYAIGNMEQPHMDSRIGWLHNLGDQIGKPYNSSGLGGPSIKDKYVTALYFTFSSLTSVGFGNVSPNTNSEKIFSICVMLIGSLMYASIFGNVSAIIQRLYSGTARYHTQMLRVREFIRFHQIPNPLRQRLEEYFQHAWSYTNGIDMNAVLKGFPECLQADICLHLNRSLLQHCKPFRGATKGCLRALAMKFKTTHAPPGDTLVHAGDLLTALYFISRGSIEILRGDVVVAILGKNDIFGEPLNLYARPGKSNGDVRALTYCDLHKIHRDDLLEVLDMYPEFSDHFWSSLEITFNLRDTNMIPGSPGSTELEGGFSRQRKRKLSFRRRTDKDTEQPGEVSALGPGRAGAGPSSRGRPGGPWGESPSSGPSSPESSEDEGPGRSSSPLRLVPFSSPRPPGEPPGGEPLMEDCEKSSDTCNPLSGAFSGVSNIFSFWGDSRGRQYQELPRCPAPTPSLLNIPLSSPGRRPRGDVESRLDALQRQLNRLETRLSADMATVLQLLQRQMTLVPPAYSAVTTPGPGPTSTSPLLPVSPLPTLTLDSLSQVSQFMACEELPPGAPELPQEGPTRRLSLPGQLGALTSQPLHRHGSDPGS
row,Compound,"hERG current change (%, negative = inhibition) at 10uM [%]"
1,COc1ccccc1NC(=O)c1cc(N)cc(C(=O)Nc2ccccc2OC)c1,-50.6
2,CCN(Cc1ccccc1)C(=O)C1CCN(Cc2ccc(OC)c(OC)c2OC)CC1.O=C(O)C(=O)O,-43.4
3,O=C1CC2(CCCCC2)Oc2ccc(O)cc21,-11.8
4,CCCc1cc(NCCCCO)n2c(nc3ccccc32)c1C#N,-53.1
5,Cc1ccc(CCSCC(=O)O)cn1,18.9
6,COc1ccc(OC)c(C(O)c2coc3ccc(O)c(CN4CCOCC4)c23)c1 (stereo not shown),-11.4
7,CN(C)S(=O)(=O)c1ccc(N2CCCC2)c(C(=O)Nc2ccc(Br)cc2F)c1,3.03
8,CCOc1ccc(N2C(=O)CSC23CCCCC3)cc1,-3.56
9,Cc1ccc2nc(N(CCCN(C)C)C(=O)c3sc4ccccc4c3Cl)sc2c1.Cl,-29.9
10,CC(C)C[C@@H](CO)N1CCN(CC(C)C)CCC1=O,4.64
11,CCOc1ccc(OCC(=O)NCCc2nc3ccccc3[nH]2)cc1,-34.6
12,O=S(=O)(CCc1nc2ccccc2o1)c1ccc(Cl)cc1,-7.14
13,O=C(OCC(=O)N1CCC(c2ccccc2)=N1)c1ccc([N+](=O)[O-])s1,-34.7
14,COc1ccc(CC(=O)OCc2cc3ccc(C)cc3[nH]c2=O)cc1,9.18
15,N#Cc1c2c(nc(N)c1-c1ccccc1)CCCCC2,7.02
16,CCCc1cc(NCCCN2CCOCC2)n2c(nc3ccccc32)c1C#N,-75.7
17,CCOc1cc(/C=N/NC(N)=O)cc(Br)c1OCc1ccccc1,3.4
18,Cn1c(CN2CCN(c3ccccc3NS(C)(=O)=O)CC2)nc2ccccc21,-61.5
19,CC1(c2ccccc2)NC(=O)N(CC(=O)Nc2nc(-c3ccccn3)cs2)C1=O (stereo not shown),0.219
20,O=C1C(C=NCCCn2ccnc2)=C(O)c2ccccc21,-8.86
21,Cc1ccc(-c2nnc(SCC(N)=O)n2C)cc1,-0.685
22,CC(=O)Nc1cccc(-c2nc3ccccc3s2)c1,-13.4

row,Compound,"hERG current change (%, negative = inhibition) at 10uM [%]"
1,CCOc1ccc(C2C=C(c3ccccc3)Nc3ncnn32)cc1 (stereo not shown),-47.2
2,CC1CN(c2ccnc3cc(Cl)ccc23)CC(C)O1 (stereo not shown),-39.7
3,COc1ccc(-c2cc(=O)oc3cc(OCC(=O)N4C[C@H]5C[C@@H](C4)c4cccc(=O)n4C5)ccc23)cc1,-53.5
4,CC(NC(=O)c1ccco1)C12CC3CC(CC(C3)C1)C2 (stereo not shown),-50.1
5,Cc1ccc(C(=O)c2oc3ccc(Cl)cc3c2NC(=O)CN2CCN(C)CC2)cc1,-74.3
6,COc1ccc(OCCOc2ccc(/C=C3\C(=N)N4N=C(C)SC4=NC3=O)cc2)cc1,6.54
7,CC(NC(=O)CN1CCN(c2cccc(Cl)c2)CC1)c1ccccc1 (stereo not shown),4.34
8,Cc1cc(C)n(-c2nc(NCCN(C)C)c3c4c(sc3n2)COC(C)(C)C4)n1,-32.7
9,COc1ccccc1/C=C/CN1CCC(Oc2cc(C(=O)NC3CC3)ccc2OC)CC1,-76.5
10,COc1ccc(C(=O)Nc2c3c(nn2-c2ccc([N+](=O)[O-])cc2)CS(=O)(=O)C3)cc1,-9.85
11,O=C(c1ccco1)N1CCN(C(=O)c2cc3ccccc3oc2=O)CC1,-13.2
12,CCN(CC)CCCN(Cc1cc2cc3c(cc2[nH]c1=O)OCO3)C(=S)NCCOC,5.4
13,COc1ccc(NC(=O)C2Cc3ccccc3O/C2=N\O)cc1 (stereo not shown),13.8
14,COc1ccc(NC(=O)C2CC(=O)N(Cc3ccco3)C2)cc1Cl (stereo not shown),-4.14
15,CCN1/C(=C2\C(=O)N(c3ccccc3)N=C2C)C=Cc2cc(C)ccc21,-40
16,CCOC(=O)C1CCN(C(=O)COc2ccc(Br)cc2C)CC1,-19.3
17,CCCNC(=O)c1cccc(Cn2nc(C)c(Br)c2C)c1,-6.12
18,O=C(CN1CCN(Cc2ccc3c(c2)OCO3)CC1)c1c[nH]c2ccccc12,-63.5
19,O=C(Nn1c(-c2ccccc2)nc2ccccc2c1=O)c1ccco1,3.87
20,COc1ccc(C2(c3ccc(OC(C)=O)cc3OC(C)=O)CC(c3ccccc3)NC(=S)N2)cc1 (stereo not shown),-50.2
21,O=C(CNC(=O)c1ccc2c(c1)OCCO2)N/N=C/c1ccc(Cl)cc1,14.1
